Laboratory results from ChEMBL document CHEMBL3988442, “University of Dundee, Small-Polar-MMV Screening Library” (2021).
Out of some 48,000 compounds screened, about 13,000 (27%) showed an effect of 50% or more. This is one part of the list.

test system: Wolbachia pipientis; experiment: Anti-Wolbachia Cell-Based Screen; assay type: functional; parameters: scale not given: in the data most compounds retested in dose-response had high values; conditions: 5 µM

| Compound | Percent Effect [%] |
| --- | --- |
| O=C(COC1CCCCC1)N1CCN(C(=O)Cc2ccccn2)CC1 | -7.801 |
| CCOc1ccc(S(=O)(=O)NCCCc2ccc(N(C)C)cc2)cc1C | 28.94 |
| O=C(NC1CC1)[C@@H]1CCO[C@@H]2CCN(C3CCCC3)C[C@H]21 | -4.337 |
| CCc1ncc(C(=O)N(CCOC)Cc2nccs2)cn1 | -17.92 |
| CCOC(=O)C1CN(S(=O)(=O)CC)Cc2ncn(CC)c21 (configuration not stated) | 10.83 |
| c1cc(-c2ccn(CCN3CCCC3)n2)cc(-c2nccs2)c1 | -3.86 |
| CC(C)c1nc(S(=O)(=O)N2CCSc3ccccc32)c[nH]1 | -4.998 |
| COc1ccc2c(c1)nc1n2[C@@H](CNCc2nccs2)COC1 | 4.423 |
| CCN1C(=O)[C@H]2CN(Cc3cccnc3)C[C@H]2C12CCN(C(C)=O)CC2 | -22.31 |
| CN(C)CCn1ccc2cc(NC(=O)NCc3ccon3)ccc21 | -4.037 |
| CC(C)C(=O)NC1CCCN(C(=O)c2ccc(O)c(Cl)c2)C1 (configuration not stated) | 88.73 |
| Cc1nnc(N2CCCC2)c(C(N)=O)c1C | -23.35 |
| O=C(c1ccc2nccnc2c1)N1CCN(CCO)[C@@H]2CS(=O)(=O)C[C@@H]21 | -5.397 |
| NC(=O)CN1CCN(S(=O)(=O)N2CCCC2c2ccco2)CC1 (configuration not stated) | -1.711 |
| Cc1cc(N2CCC(O)(CN(C)C(=O)CCCN)C2)c2cnccc2n1 (configuration not stated) | 106 |
| CCOC(=O)[C@@H]1[C@@H](O)C(=O)N(C)C12CCN(C(=O)OC)CC2 | 81.26 |
| CS(=O)(=O)Cc1nc(CN2CCOc3ccccc3C2)cs1 | 2.526 |
| CC(C)(C)n1ccc(C(=O)N2CCCC(c3ncc[nH]3)C2)c1 (configuration not stated) | -9.494 |
| Cn1cc(C2CC(=O)NC23CCN(C(=O)Cc2ccccn2)CC3)cn1.O=C(O)C(F)(F)F (configuration not stated) | 105.4 |
| O=C(NCc1nc(-c2ncccn2)no1)c1ccc(C2CCCO2)s1 (configuration not stated) | 1.896 |
| Cc1cnn(CC2CN(Cc3nc4ccccc4o3)CCO2)c1 (configuration not stated) | 139.9 |
| CCOC(C)C(=O)Nc1ccc2c(ccn2CC)c1 (configuration not stated) | -6.658 |

| Compound | Percent Effect [%] |
| --- | --- |
| CCn1cc(NC(=O)c2cccc(CN3C[C@@H](C)O[C@@H](C)C3)c2)nn1 | 90.95 |
| COc1ccnc(N2CCN(C(=O)CCc3nccs3)CC2)n1 | -9.419 |
| CN(CC1CCCCO1)c1nc(-c2cccnc2)nc2c1CCNC2 (configuration not stated) | -24.82 |
| Cc1ccc(CN2CC(C(=O)Nc3ccccc3)C3(CCOCC3)C2)s1.O=C(O)C(F)(F)F (configuration not stated) | -15.56 |
| c1coc(-c2nc3c(c(NCc4n[nH]c5c4CCC5)n2)CCNCC3)c1 | -11.22 |
| O=C(NCc1ccc2c(c1)OCO2)N1CCCC2(C1)OCCO2 | 2.082 |
| CCCOCC1CCN(C(=O)Cn2cccc(OC)c2=O)C1 (configuration not stated) | -15.28 |
| Cc1noc(C2CCC3(CCN(C(=O)C4CCOCC4)CC3)O2)n1 (configuration not stated) | 108.6 |
| COc1ccc(CCNC(=O)N2CCN(C)[C@@H]3CS(=O)(=O)C[C@@H]32)cc1 | 3.976 |
| CCn1cc(C(=O)N2CCCC(c3noc(C)n3)C2)cn1 (configuration not stated) | 122 |
| CN(C)Cc1cnc2n1CCN(C(=O)NC1CCCC1)CC2.O=C(O)C(F)(F)F | -15.13 |
| CNC(=O)C1(N(C)CCc2ccccc2)Cc2ccccc2C1 | 30.02 |
| CC(C)OCCCNC(=O)CS(=O)(=O)Cc1ccc(Cl)c(Cl)c1 | -2.776 |
| Cc1[nH]ncc1CCCNC(=O)Nc1ccc(C#N)cc1 | -18.53 |
| O=C(NCC1CCOC1)c1csc(-c2ccc(Cl)cc2)n1 (configuration not stated) | 107.7 |
| CCc1cccc(NS(=O)(=O)c2cc(C)c(C(=O)O)s2)c1 | -4.966 |
| O=C(N1CCOCC1)N1CCc2ncnc(NC3CC3)c2CC1 | 0.5236 |
| Cn1cc(C(O)CNC(=O)Nc2cc(F)ccc2-n2cccn2)cn1 (configuration not stated) | -4.933 |
| O=C(O)CC(NC(=O)c1cc(Br)c[nH]1)c1ccccc1 (configuration not stated) | 7.291 |
| CNc1cncc(C2CCCN2C(=O)c2ccc3oc(=O)n(C)c3c2)n1 (configuration not stated) | -20.51 |
| CCC(NC(=O)Nc1cc(F)c(OC)c(F)c1)c1noc(C)n1 (configuration not stated) | -7.836 |
| COCCN1C(=O)[C@H]2CC[C@@H]1CN(c1nccc(C3CCCC3)n1)C2 | -7.608 |

| Compound | Percent Effect [%] |
| --- | --- |
| CC(C)=CCCN1CCN(C)C2(CCC(=O)N(C)CC2)C1 (configuration not stated) | 4.747 |
| Fc1cccc(CN2CCC(c3noc(-c4ccncc4)n3)CC2)c1F | 205.5 |
| O=C(C1CCOCC1)N1CC[C@H]2C[C@@H](c3ccncn3)O[C@@H]2C1 | -5.284 |
| CN1CCc2[nH]nc(C(=O)N3CCCC4(CC3)CNC(=O)O4)c2C1 (configuration not stated) | 1.077 |
| Cc1c(C(C)NC2CCCC2)cnn1-c1ccc(F)cc1F (configuration not stated) | 1.139 |
| CCNc1ncc(C(=O)NC2CCOCC2)cn1 | -0.8414 |
| Cc1ccc(-c2ccnc(N3CCC4(CC3)CNC(=O)O4)n2)c(C)n1 | 5.789 |
| CS(=O)(=O)N[C@@H]1COC[C@@H]2CN(Cc3ccco3)C[C@@H]21 | 121.7 |
| Cc1ccccc1CSc1nc(N)cc(N2CCCC(C(N)=O)C2)n1 (configuration not stated) | -15 |
| COCCn1nc(C(=O)N2CCCC2c2cccc(F)c2)ccc1=O (configuration not stated) | 1.762 |
| Cc1ccc(CN(C)C(=O)CNC(=O)N2CCc3ccccc3C2)o1 | 79.51 |
| CSCCC(O)C(=O)N(C)Cc1cnn(-c2ccc(F)cc2)c1 (configuration not stated) | 17.62 |
| CN(C)C(=O)CN1CC[C@]2(CN(CC3CC3)C[C@H]2c2ccccc2)C1=O.O=C(O)C(F)(F)F | 97.34 |
| O=C(c1cnc(Nc2ccccc2)nc1)N1CCC(O)(CO)CC1 | -9.694 |
| COc1ccc(C(=O)Nc2cnn(CC(=O)NC3CCCC3)c2)c(O)c1 | -2.411 |
| Cc1nc(CN2CCOC(c3ccc(Cl)cc3)C2)oc1C (configuration not stated) | -15.43 |
| Cn1cc(CN2CCn3cnc(COCC4CC4)c3C2)cn1.O=C(O)C(F)(F)F | 8.69 |
| CC(C)(C)c1nnc(CN2CCCC2c2noc(C3CC3)n2)o1 (configuration not stated) | 9.354 |
| OCCN1CCN(CC(O)c2cc(Cl)ccc2Cl)CC1 (configuration not stated) | -2.66 |
| CC(C)(C)C(O)CN1CCN(Cc2nccn2CC(F)(F)F)CC1 (configuration not stated) | -1.053 |
| CCn1ccnc1CN1CCCN(C(=O)Cn2nc(C)cc2C)CC1 | -3.678 |
| CCC(C)(C)n1nnnc1C(c1cccs1)N1CCc2ccccc21 (configuration not stated) | 114.5 |

| Compound | Percent Effect [%] |
| --- | --- |
| O=C(O)C(F)(F)F.O=C(O)C(F)(F)F.c1cc(CN2C[C@@H]3OCCN(CC4CC4)[C@@H]3C2)n[nH]1 | 105.8 |
| CCN(Cc1cc(Cl)c(O)c(OC)c1)Cc1nc(COC)no1 | -9.296 |
| COc1cc(CNC2CCCc3c2cnn3C)cc(OC)c1.Cl (configuration not stated) | 0.06204 |
| Cc1cccc(C)c1OC1CN(Cc2cnc(N3CCCC3)nc2)C1 | 1.788 |
| COc1c(C2CCCN2CC(=O)Nc2nc(C)cs2)c(C)nn1C (configuration not stated) | -2.535 |
| O=C(O)C(F)(F)F.O=C(c1ccc(F)cc1)N1CCC2(CCN(Cc3ccccn3)C2=O)C1 (configuration not stated) | 89.07 |
| Cc1csc(CNC(=O)N(C)Cc2ccc3c(c2)OCO3)n1 | -4.172 |
| O=c1ccc2c(n1CC1CC1)CCC(NS(=O)(=O)C1CC1)C2 (configuration not stated) | -36.22 |
| CCc1ccc(C2CC(=O)Nc3cc(NS(C)(=O)=O)ccc32)o1 (configuration not stated) | 85.79 |
| O=C(c1cc(-n2cccn2)ccc1Cl)N1CCCC(N2CCCC2)C1 (configuration not stated) | 114.1 |
| Cc1ccccc1SC1CCN(C(=O)[C@H]2[C@@H]3CNC[C@@H]32)CC1 | -39.6 |
| Cc1nn(Cc2ccc(F)cc2)c2[nH]nc(N)c12 | 12.93 |
| COCC(=O)N1CCN(S(=O)(=O)c2cccs2)[C@H]2CS(=O)(=O)C[C@H]21 | 101.1 |
| O=C(O)C(F)(F)F.O=C(c1c[nH]cn1)N1CCOCC2(C1)CN(c1ccccc1)C(=O)CO2 (configuration not stated) | 97.27 |
| CC(C)C(=O)NCC(=O)N(C)C1CCCN(C2Cc3ccccc3C2)C1 (configuration not stated) | -0.79 |
| CS(=O)(=O)CCC(=O)Nc1cc(F)ccc1OCC1CCCO1 (configuration not stated) | 92.36 |
| COc1ncc(-c2cc(NC3CCCC3)nc3[nH]ccc23)c(OC)n1 | 5.51 |
| OCC1(CC2CC2)CCCN(Cc2cnc(C3CCCCC3)nc2)C1 (configuration not stated) | -2.459 |
| c1ccc(C2CCCN2Cc2nc(-c3cnccn3)no2)nc1 (configuration not stated) | -14.84 |
| Cc1n[nH]c2ncc(CNC3CCN(Cc4ccccn4)CC3)cc12.Cl | 0.2679 |
| Cc1cccc(CN2CCC(c3nccn3CC(N)=O)CC2)n1 | -14.31 |
| NC(=O)c1cncc(N2CCN(Cc3cccc4nsnc34)CC2)n1 | -24.77 |

| Compound | Percent Effect [%] |
| --- | --- |
| CC(=O)N1CCCC2(C1)CN(c1ncc(C)cn1)CCO2.O=C(O)C(F)(F)F (configuration not stated) | -4.18 |
| COc1cccc2c1OCC(NCCc1cnn(-c3ccccc3)c1)C2 (configuration not stated) | -5.519 |
| CN(C)c1ncc(CNC(=O)Nc2ccc(C(F)(F)F)cc2)n1C | 20.28 |
| CS(=O)(=O)CCC(=O)Nc1ccsc1 | -22.38 |
| CC(C)N(C)S(=O)(=O)c1ccc2c(c1)CCN(C(=O)c1cnccn1)C2 | 109.6 |
| CN1CCC(N(Cc2ccco2)S(=O)(=O)c2ccc(Cl)cc2)CC1 | 18.55 |
| O=C1CC2(CCN(CC3CCOC3)CC2)CN1Cc1cc(F)cc(F)c1 (configuration not stated) | 4.353 |
| Cc1ccccc1C(Nc1ncnc2c1CCNC2)c1ccccc1 (configuration not stated) | 93.65 |
| CCCn1ncc(C(=O)N(C)Cc2cc(C3CC3)[nH]n2)c1C | 103.9 |
| Cc1cc(CNC(=O)NCC(O)c2cccc(F)c2)no1 (configuration not stated) | -1.718 |
| O=C(NCCCN1CCOCC1)c1cc(-c2ccccc2)[nH]n1 | 93.89 |
| CCC[C@@H](NC(N)=O)C(=O)N1Cc2ccccc2-c2ccccc2C1 | -11.77 |
| O=C(c1cnccn1)N1CCC2(CCN(Cc3ccsc3)C2)CC1 | 113.3 |
| Cc1nccn1-c1ccc(N2CCC(NC(C)CC(C)C)CC2)cc1 (configuration not stated) | 16.66 |
| NC(=O)CN1CCC(c2cc(C(F)(F)F)n3ccnc3n2)CC1 | 134.1 |
| Cc1nnc([C@@]23CCO[C@@H]2CCN(Cc2nccs2)C3)o1 | 93.98 |
| COC(=O)c1ccc(N2CCN(C(=O)c3ccncc3)C(C)C2)cc1 (configuration not stated) | -9.258 |
| Cc1cc(C)c(C(=O)NCCNc2ncnc3ccccc23)c(=O)[nH]1 | -7.4 |
| Cc1ccc(CN2C[C@H](C(=O)N3CCCCO3)[C@@H]3CCO[C@@H]3C2)o1.O=C(O)C(F)(F)F | -4.524 |
